The source made the active and inactive calls. How the source made its calls: active means hit-call score of the fitted dose curve at least 0.9, where 1 is the maximum; inactive means score below 0.9.

The values below come from PubChem BioAssay (EPA / NIEHS).

Assay [1] can be described thus: BSK_KF3CT_SRB: Viability Assessment in the BioMAP Diversity Plus: KF3CT Assay (AID 2283069).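 Further: total protein by sulforhodamine B staining as a cytotoxicity measure; read 24 h after compound addition.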 The conditions noted are these: primary human keratinocytes with fibroblasts. Summed up:
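Human primary keratinocyte plus foreskin fibroblast co-culture exposed to chemicals for 24 h. Total protein measured by 0.1% sulforhodamine B staining after 10% TCA fixation, read at 560 nm; bidirectional fitting versus DMSO baseline.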

Read-out in assay [2]: Interleukin-1 alpha (IL1a), IL1A (gene 3552)
Put plainly: BSK_KF3CT_IL1a: BioMAP Diversity Plus: KF3CT Assay for Interleukin-1 alpha (IL1a) Biomarker Activity (AID 2283070). To be noted: primary human keratinocytes with fibroblasts; actives raise or lower the signal. Summed up: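 Human keratinocyte plus foreskin fibroblast primary co-culture, sampled 24 h after chemical dosing. IL-1a measured by ELISA; responses fitted bidirectionally against DMSO baseline (negative control), so gain or loss of signal both count.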

Read-out in assay [3]: TIMP metallopeptidase inhibitor 2 (TIMP2), TIMP2 (gene 7077)
Put plainly: BSK_KF3CT_TIMP2: BioMAP Diversity Plus: KF3CT Assay for TIMP metallopeptidase inhibitor 2 (TIMP2) Biomarker Activity (AID 2283071). To be noted: primary human keratinocytes with fibroblasts; actives raise or lower the signal. In short, it runs like this:
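Co-culture of human primary keratinocytes and foreskin fibroblasts, measured 24 h after chemical dosing. TIMP-2 quantified by ELISA and fitted in both directions relative to DMSO. Cytotoxicity checked in parallel cultures by SRB total-protein staining.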

Read-out in assay [4]: C-C motif chemokine 2 (Homo sapiens) (UniProt P13500)
Put plainly: BSK_KF3CT_MCP1: BioMAP Diversity Plus: KF3CT Assay for Monocyte Chemoattractant Protein 1 (MCP1/CCL2) Biomarker Activity (AID 2283073). To be noted: primary human keratinocytes with fibroblasts; actives raise or lower the signal. Summed up:
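Biomarker MCP-1 is measured by ELISA in primary human keratinocytes co-cultured with foreskin fibroblasts, 24 h after chemical treatment; DMSO serves as the negative control and activity baseline.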

Read-out in assay [5]: Matrix Metallopeptidase 9 (MMP9), MMP9 (gene 4318)
Put plainly: BSK_KF3CT_MMP9: BioMAP Diversity Plus: KF3CT Assay for Matrix Metallopeptidase 9 (MMP9) Biomarker Activity (AID 2283074). To be noted: primary human keratinocytes with fibroblasts; actives raise or lower the signal. In short, it runs like this:
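Keratinocyte plus foreskin fibroblast human primary skin co-culture was dosed with chemical and MMP-9 was quantified by ELISA 24 h later. Bidirectional curve fitting used DMSO as negative control and activity baseline.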

Read-out in assay [6]: urokinase plasminogen activator (uPA), PLAU (gene 5328)
Put plainly: BSK_KF3CT_uPA: BioMAP Diversity Plus: KF3CT Assay for urokinase plasminogen activator (uPA) Biomarker Activity (AID 2283075). To be noted: primary human keratinocytes with fibroblasts; actives raise or lower the signal. Summed up:
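Human keratinocyte plus foreskin fibroblast primary co-culture exposed to chemical for 24 h. uPA levels were quantified by ELISA, and activity was fitted bidirectionally against a DMSO negative-control baseline.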

Read-out in the next assay: CD40, CD40 (gene 958)
Put plainly: BSK_LPS_CD40: BioMAP Diversity Plus: LPS Assay for CD40 Biomarker Activity (AID 2283076). The conditions noted are these: primary human HUVEC with PBMC; actives raise or lower the signal. Summed up:
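Using a multiplexed primary human co-culture (umbilical vein endothelium plus PBMC), CD40 was read by ELISA 24 h after dosing, with cytotoxicity tracked by sulforhodamine B staining of parallel cultures and activity fitted bidirectionally versus DMSO.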

Read-out in assay [7]: E-selectin (Homo sapiens) (UniProt P16581)
Put plainly: BSK_LPS_Eselectin: BioMAP Diversity Plus: LPS Assay for Eselectin Biomarker Activity (AID 2283077). The conditions noted are these: primary human HUVEC with PBMC; actives raise or lower the signal. Summed up:
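Dose chemical onto LPS-driven HUVEC/PBMC co-culture; after 24 h, run ELISA for E-selectin; fit up- and down-going responses relative to DMSO control.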

Read-out in assay [8]: Interleukin-8 (IL8), CXCL8 (gene 3576)
Put plainly: BSK_LPS_IL8: BioMAP Diversity Plus: LPS Assay for Interleukin-8 (IL8) Biomarker Activity (AID 2283078). The conditions noted are these: primary human HUVEC with PBMC; actives raise or lower the signal. In short, it runs like this: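 In this LPS system, chemical-treated human umbilical vein endothelium/PBMC co-cultures were harvested at 24 h for IL-8 ELISA.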

Read-out in assay [9]: Transforming growth factor beta 1 (TGFb1), TGFB1 (gene 7040)
Put plainly: BSK_KF3CT_TGFb1: BioMAP Diversity Plus: KF3CT Assay for Transforming growth factor beta 1 (TGFb1) Biomarker Activity (AID 2283072). The conditions noted are these: primary human keratinocytes with fibroblasts; actives raise or lower the signal. In short, it runs like this: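 Human keratinocyte/foreskin fibroblast co-culture; TGF-b1 measured by ELISA 24 h after dosing, fitted bidirectionally versus DMSO. Cytotoxicity checked in parallel cultures by total protein (SRB staining, 560 nm).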

Chain of E-selectin (Homo sapiens) (P16581 whole entry, looked up): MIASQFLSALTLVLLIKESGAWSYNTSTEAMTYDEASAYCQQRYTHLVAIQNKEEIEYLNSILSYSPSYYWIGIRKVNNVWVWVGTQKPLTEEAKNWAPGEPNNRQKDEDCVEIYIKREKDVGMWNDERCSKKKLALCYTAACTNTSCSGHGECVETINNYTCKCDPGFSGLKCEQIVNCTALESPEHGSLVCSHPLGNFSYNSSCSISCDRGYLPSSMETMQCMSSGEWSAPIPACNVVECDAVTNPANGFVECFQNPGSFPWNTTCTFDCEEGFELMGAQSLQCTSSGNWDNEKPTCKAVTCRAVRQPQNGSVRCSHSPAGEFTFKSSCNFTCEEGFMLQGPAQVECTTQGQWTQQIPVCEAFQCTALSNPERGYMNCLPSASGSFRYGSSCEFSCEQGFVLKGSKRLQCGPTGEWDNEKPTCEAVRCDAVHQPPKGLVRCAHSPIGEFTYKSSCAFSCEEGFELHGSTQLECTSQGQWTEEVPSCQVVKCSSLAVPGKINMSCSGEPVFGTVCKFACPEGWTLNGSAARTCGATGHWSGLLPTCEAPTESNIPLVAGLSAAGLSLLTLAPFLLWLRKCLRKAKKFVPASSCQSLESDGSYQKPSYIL

Turning to `COP(=O)(OC)O/C(C)=C/C(=O)N(C)C`, the result in assay [1], in [2], in [3], in assay [4], in [5] and in assay [6] was inactive. Further, the outcome is “inactive” in the assay with CD40, CD40 (gene 958); “inactive” in assay [7]; “inactive” in assay [8].
For orientation: AC50 means the midpoint of the concentration-response curve, whichever way the signal moves. Turning to `CC(C)N1C(=O)c2ccccc2NS1(=O)=O`, the result in assay [1], in assay [2], in [3], in [9], in [5] and in assay [6] was inactive. Also, the outcome with CD40, CD40 (gene 958) is “inactive”; in assay [7], “inactive”; in assay [8], “inactive”. Further, in assay [4], the AC50 is 0.535 µM (active).
For the compound `CC(C)=CC1C(C(=O)OCc2coc(Cc3ccccc3)c2)C1(C)C` (stereo not drawn), the outcome in assay [1], in [2], in [3], in assay [9], in [4] and in [5] was inactive. For the same compound, the outcome in assay [6] is “inactive”; in the assay with CD40, CD40 (gene 958), “inactive”; in assay [8], “inactive”. In addition, in assay [7], the AC50 was 12.1 µM (active).
On to `Nc1c(Cl)c(Cl)nc(C(=O)O)c1Cl`, for which the outcome in [1], in [2], in [3], in assay [4], in assay [5] and in assay [6] was inactive. Moreover, the outcome was “inactive” with CD40, CD40 (gene 958); “inactive” in [7]; “inactive” in assay [8].
Consider `CC(C)C1(C)N=C(c2ncccc2C(=O)O)NC1=O` (stereo not drawn), for which the outcome in [1], in [2], in [3], in assay [9], in [4] and in assay [5] was inactive. For the same compound, the outcome in [6] is “inactive”; with CD40, CD40 (gene 958), “inactive”; in assay [7] it was “inactive”; in [8], “inactive”.
Turning to `CCCC(=NOCC)C1=C(O)CC(CC(C)SCC)CC1=O` (stereo not drawn), the result in [1], in assay [2], in [3], in [9], in [4] and in assay [5] was inactive. For the same compound, the outcome in assay [6] was “inactive”; with CD40, CD40 (gene 958), “inactive”; in assay [7] it was “inactive”; in assay [8], “inactive”.
Consider `CCOP(=S)(OCC)Oc1nc(Cl)n(C(C)C)n1`, for which the result in assay [1], in assay [2], in assay [3], in assay [9], in assay [4] and in assay [5] was inactive. Also, the outcome was “inactive” in [6]; “inactive” in the assay with CD40, CD40 (gene 958); “inactive” in assay [7]; “inactive” in [8].
For `Cc1nc(N(C)C)nc(OC(=O)N(C)C)c1C`, the outcome in assay [1], in assay [2], in [3], in assay [9], in assay [4] and in [5] was inactive. Further, the outcome in assay [6] was “inactive”; in the assay with CD40, CD40 (gene 958), “inactive”; in assay [7], “inactive”; in assay [8], “inactive”.
Regarding `CCCCC(C#N)(Cn1cncn1)c1ccc(Cl)cc1` (stereo not drawn), the result in assay [1], in assay [2], in assay [3], in [9], in assay [4] and in assay [5] was inactive. Moreover, the outcome was “inactive” in assay [6]; “inactive” in the assay with CD40, CD40 (gene 958); “inactive” in assay [7]; “inactive” in [8].
As for `CCSC(=O)N1CCCCCC1`, the result in [1], in assay [2], in assay [3], in [9], in assay [4] and in [5] was inactive. For the same compound, the outcome is “inactive” in [6]; “inactive” with CD40, CD40 (gene 958); “inactive” in [7]; “inactive” in assay [8].
In the case of `CC(C)Oc1cccc(NC(=O)c2ccccc2C(F)(F)F)c1`, the result in assay [1], in assay [2], in assay [3], in assay [9], in assay [4] and in assay [5] was inactive. Moreover, the outcome was “inactive” in assay [6]; “inactive” with CD40, CD40 (gene 958); “inactive” in [7]; “inactive” in [8].
In the case of `N#Cc1c[nH]cc1-c1cccc2c1OC(F)(F)O2`, the outcome in [1], in assay [2], in assay [3], in assay [9], in [4] and in assay [5] was inactive. Also, the result in assay [6], in assay [7] and in assay [8] was inactive. Also, the AC50 in the assay with CD40, CD40 (gene 958) is 7.2 µM (active).
As to `COCc1cnc(C2=NC(C)(C(C)C)C(=O)N2)c(C(=O)O)c1` (stereo not drawn), the result in assay [1], in assay [2], in assay [3], in [9], in assay [4] and in assay [5] was inactive. Also, the outcome is “inactive” in [6]; “inactive” with CD40, CD40 (gene 958); “inactive” in [7]; “inactive” in assay [8].
Regarding `CN/C(=N\[N+](=O)[O-])NCc1cnc(Cl)s1`, the result in assay [1], in assay [2], in [3], in assay [9], in assay [4] and in assay [5] was inactive. For the same compound, the outcome in [6] is “inactive”; with CD40, CD40 (gene 958) it was “inactive”; in [7], “inactive”; in assay [8], “inactive”.
Turning to `CC1(C)CCC(=Cc2ccc(Cl)cc2)C1(O)Cn1cncn1` (stereo not drawn), the outcome in assay [1], in assay [2], in assay [3], in assay [9], in assay [4] and in [5] was inactive. Also, the outcome was “inactive” in [6]; “inactive” in the assay with CD40, CD40 (gene 958); “inactive” in assay [7]; “inactive” in assay [8].
Turning to `CN=C=S`, the outcome in [1], in [2], in [3], in [9], in assay [4] and in [5] was inactive. In addition, the outcome in assay [6] is “inactive”; with CD40, CD40 (gene 958) it was “inactive”; in assay [7], “inactive”; in assay [8], “inactive”.
On to `CC1(C)C(C=C(Cl)Cl)C1C(=O)OC(C#N)c1cccc(Oc2ccccc2)c1` (stereo not drawn), for which the result in [1], in [2], in assay [3], in [9], in assay [4] and in assay [5] was inactive. The outcome is “inactive” in assay [6]; “inactive” with CD40, CD40 (gene 958); “inactive” in assay [7]; “inactive” in assay [8].
